Measured values taken from PubChem BioAssay.

Assay: basal HepG2 mitochondrial membrane potential changes, profiling panel, cell-based, JC-1 fluorescence, 24 h, 100 nL compound (AID 1167); also: test concentration not given here
Conditions: higher = more signal

Row | SMILES | z-score
1 | [N-]=[N+]=Nc1ccccc1[C@@H]1OC(c2ccc(OCCCO)cc2)=N[C@]1(Cc1ccccc1)C(=O)O | -1.24
2 | COc1ccc([C@H]2OC[C@@H]3C[C@H](Cc4ccccc4)C(=O)N32)cc1 | -0.703
3 | CC(C)N1CC=CC23O[C@@H]4C=CCCOC(=O)C4[C@H]2C(=O)N(CCCO)[C@@H]3C1=O (stereo partly drawn) | -0.568
4 | COc1ccc([Si](C)(C)[C@@H]2[C@@H](CCO)O[C@]3(C(=O)N(Cc4cccc(NC(=O)[C@H](C)O)c4)c4ccccc43)[C@H]2C)cc1 | -1.37
5 | NCCCCCNC(=O)[C@@H]1C[C@@H]2C(=O)N[C@@H](CCCCN)C(=O)N2[C@@H]1c1ccc(O)cc1 | -0.573
6 | C=CCN1Cc2ccccc2[C@@H]2OC(c3ccc(OCCCO)cc3)=N[C@]2(CC=C)C1=O | 0.752
7 | C=CCNC(=O)[C@@H]1[C@H]2C(=O)O[C@H](c3ccccc3)[C@H](c3ccccc3)N2[C@H](c2ccccc2OCCO)[C@@]12C(=O)N(C(=O)OCCOC)c1ccc(C#CC3(O)CCCCCC3)cc12 | -0.746
8 | CC(C)N1C(=O)c2ccccc2[C@@H](C(=O)NCCN2CCOCC2)[C@@H]1c1ccc(CO)cc1 | -0.247
